High-throughput results deposited in PubChem by National Center for Advancing Translational Sciences (NCATS).
Six1-Eya2 blk: qHTS Assay for Inhibitors of the Six1/Eya2 Interaction; Homeobox protein SIX1 (Homo sapiens) + Protein phosphatase EYA2 (Homo sapiens), …; AlphaScreen GST-Six1/His-Eya2 binding, biochemical; active compounds read low; activity change, % (no concentration beside the values); 360,000 compounds, 0.56% hits; in the data active means activity change below about -65%; inconclusive means mostly about -30% to -63%
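GST-Six1 + His-Eya2 (5X stock: 250/500 nM); Tris pH 8.0, 300 mM NaCl, 0.05% BSA, 0.02% Tween 20; GSH donor/Ni acceptor beads; 1 h 37 °C dark; AlphaScreen readout.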
TDP1 block: qHTS Assay for Inhibitors of Tyrosyl-DNA Phosphodiesterase (TDP1); Tyrosyl-DNA phosphodiesterase 1 (Homo sapiens), Q9NUW8; recombinant TDP1, AlphaScreen DNA substrate cleavage; Potency, µM (series often up to 130 µM), for inactives: at the highest dose activity change, negative = inhibition, most hits filed as inhibitors; 350,000 compounds, 0.28% hits; AID 485290, 2010; further: potency means the concentration at half of the fitted maximal effect; nearly all actives have a fitted effect of over 40% in size
Target sequence (Q9NUW8 whole entry, looked up): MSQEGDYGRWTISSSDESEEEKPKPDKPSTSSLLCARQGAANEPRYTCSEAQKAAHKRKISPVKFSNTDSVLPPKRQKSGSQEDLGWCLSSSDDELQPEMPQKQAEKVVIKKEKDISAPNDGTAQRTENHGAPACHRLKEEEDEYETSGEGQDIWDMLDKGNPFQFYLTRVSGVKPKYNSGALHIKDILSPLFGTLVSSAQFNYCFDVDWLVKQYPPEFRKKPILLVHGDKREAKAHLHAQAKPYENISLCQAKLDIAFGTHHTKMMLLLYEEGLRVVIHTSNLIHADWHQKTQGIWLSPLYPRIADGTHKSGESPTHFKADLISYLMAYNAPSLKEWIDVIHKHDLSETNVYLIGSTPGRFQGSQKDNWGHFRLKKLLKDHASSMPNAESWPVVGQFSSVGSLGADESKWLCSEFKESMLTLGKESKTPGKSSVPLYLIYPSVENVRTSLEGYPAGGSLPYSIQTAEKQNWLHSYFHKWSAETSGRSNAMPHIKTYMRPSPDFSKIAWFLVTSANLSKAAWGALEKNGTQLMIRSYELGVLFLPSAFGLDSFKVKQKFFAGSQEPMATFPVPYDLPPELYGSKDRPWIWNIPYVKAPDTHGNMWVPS
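Tdp1 1 nM final; 15 min RT w/ cpd; substrate 15 nM, 5 min; beads 10 ug/ml, 10 min; AlphaScreen read. Neg ctrl: no enzyme.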
DT40 TDP1 no CPT: qHTS for Inhibitors of human tyrosyl-DNA phosphodiesterase 1 (TDP1): qHTS in cells in absence of CPT; DT40 Tdp1-/- hTDP1 cells, no CPT, ATP luminescence, 48 h; Potency, µM (series often up to 46.2 µM), inactives show at the top dose activity change, negative = growth inhibition, actives largely listed as inhibitors; 420,000 compounds, 15% hits; further: potency means the concentration at half of the fitted maximal effect; nearly all actives have a fitted effect of over 55% in size
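Luminescent ATP content (CellTiter-Glo) served as the growth readout. Knockout chicken DT40 cells expressing human TDP1 were exposed to compounds without camptothecin for a minimum 48 hr at 37 °C.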
IL-1B inflam inh: qHTS for Inhibitors of Inflammasome Signaling: IL-1-beta AlphaLISA Primary Screen; 360,000 compounds, 4.7% hits; THP-1 LPS/ATP IL-1B secretion, AlphaLISA, 16 h; active compounds read low; activity change, % at 57.5 µM; in the data active means activity change below about -50%; inconclusive means mostly about -30% to -49%
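Secreted IL-1B measured by AlphaLISA bead assay after 16 h compound exposure of THP-1 cells; compounds (final up to 57.5 uM) added 1 h before LPS (250 ng/mL) and ATP (1.25 mM) stimulation; lower signal means less secretion.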
CtBP-E1A blk: qHTS Assay for Inhibitors of the CtBP/E1A Interaction; CtBP / adenovirus E1A interaction (AlphaScreen); AlphaScreen GST-E1A/His-CtBP binding, 1536-well; active compounds read low; activity change, % (concentration not given with the values); 340,000 compounds, 0.49% hits; in the data active means activity change below about -65%; inconclusive means mostly about -30% to -63%
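GST-E1A and His-tagged CtBP (125 nM each as 5X stock) were preincubated with pin-transferred compound for 2 h at 37 °C in the dark, then glutathione donor and nickel acceptor beads were added for 1 h before AlphaScreen reading.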
DT40 TDP1 CPT: qHTS for Inhibitors of human tyrosyl-DNA phosphodiesterase 1 (TDP1): qHTS in cells in presence of CPT; chicken DT40 Tdp1-/-;hTDP1 cells + 20 nM CPT, ATP luminescence, 48 h; Potency, µM (top dose mostly 46.2 µM), for inactives: top-dose activity change, negative = growth inhibition, most hits filed as inhibitors; 420,000 compounds, 12% hits; further: potency means the concentration at half of the fitted maximal effect; nearly all actives have a fitted effect of over 55% in size
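Chicken DT40 Tdp1-/- cells stably complemented with human TDP1 were seeded at 400 cells/well in medium containing 20 nM camptothecin, exposed to pin-transferred compounds, and grown at 37 °C for at least 48 hr. Viability was read as ATP luminescence.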
* hit, by the source's call; ? = inconclusive; · = not tested or not shown; [ ] = dose if it differs, or a comment. The list is not random: actives were taken first. Their share in the collection is about 18%. Unless noted, the call rests on the fitted dose curve; in most records, active means well fitted curve in the direction sought with a large enough effect; inconclusive means small, poorly fitted or top-dose-only effect, or another doubt; inactive means no such curve, though single readings can be large; an effect the other way counts as inactive or inconclusive. On the % scale 0 is the no-effect control and ±100 the full control effect.

SMILES | Six1-Eya2 blk | TDP1 block | DT40 TDP1 no CPT | IL-1B inflam inh | CtBP-E1A blk | DT40 TDP1 CPT
CC(=O)c1ccc(NC(=O)C(C)OC(=O)COc2ccc(C#N)cc2)cc1 (stereo not drawn) | 3.1 | -2.7% | 7.1% | -8.8 | 11.2 | 10.7%
Cc1cccc(N2CCN(Cc3nc(-c4ccccc4Cl)oc3C)CC2)n1 | -16.0 | · | ? | ? | 1.0 | ?
COc1ccc(Cn2c(CO)cnc2SCC(=O)NCc2ccco2)cc1 | · | 1.8% | 6.6% | · | · | 3.4%
CCc1sc(C(=O)NCc2cc(C)n(C)n2)cc1Br | -12.5 | 0.0% | ? | 21.2 | 3.0 | ?
CC(/C=N/NC(=O)c1ccncc1)=C\c1ccccc1 | -7.2 | 6.4% | -5.8% | -5.1 | -9.6 | 1.1%
CC(CC(=O)Nc1ccc2c(c1)c(=O)n(C)n2Cc1ccc(Cl)cc1)C(F)(F)F (stereo not drawn) | -3.2 | · | 9.2µM* | -16.6 | -3.3 | ?
CCC(=O)N1c2ccccc2CC1C(=O)NCCN1CCN(c2cccc(C)c2C)CC1 (stereo not drawn) | · | 1.2% | ? | · | · | 23.1µM*
C/C(Cl)=C\Cn1c(NCCc2ccccc2)nc2c1c(=O)n(C)c(=O)n2C | -0.5 | 5.2% | 0.82µM* | -51.9* | 13.2 | 0.651µM*
COc1cccc(CN2CCC(C)(Oc3cccc(Cl)c3)C2)c1OC (stereo not drawn) | 5.0 | · | 16.4µM* | 12.1 | -0.9 | ?
O=C(NCC1OCCc2ccccc21)c1ccc(NC(=O)c2cccc(Br)c2)cc1 (stereo not drawn) | 1.5 | 2.7% | 7.31µM* | 17.7 | -14.2 | 7.31µM*
CCOC(=O)C1=CCC(c2ccc(C)cc2)N(S(=O)(=O)c2ccc(C)cc2)C1 (stereo not drawn) | 25.5 | · | 18.4µM* | 28.1 | -10.6 | 23.1µM*
COC(=O)C1=C(C)NC(=O)NC1c1ccc(-c2ccc(F)cc2)o1 (stereo not drawn) | -2.8 | 3.4% | -3.3% | 6.0 | -6.7 | -21.0%
Cn1cc(S(=O)(=O)N2CCc3ccccc32)cc1C(=O)NC1CCCCC1 | 0.6 | · | -25.5% | 30.0 | 4.5 | -29.0%
Cc1ccc(CNS(=O)(=O)c2ccc3c(c2)CCN3C(=O)C2CCC2)cc1 | 1.6 | -3.0% | ? | 11.9 | · | ?
CCCNC(=O)COc1coc(CN2CCN(c3cccc(Cl)c3)CC2)cc1=O | -1.2 | 2.6% | -29.8% | 40.7 | -13.9 | 2.7%
COc1ccc(C(=O)N(C)CCCC2CCCC2)cc1OC1CCN(C(C)=O)CC1 | -1.6 | 5.8% | 16.4µM* | 2.2 | 3.2 | ?
Cc1nn(-c2ccc(F)cc2)c2nc(N)c(C#N)c(-c3ccc(O)c(O)c3)c12 | ? | · | 23.1µM* | -7.4 | -9.1 | 16.4µM*
COc1ccc(S(=O)(=O)Nc2ccc(NC(C)=O)cc2)cc1 | -0.1 | 2.3% | ? | 32.4 | 4.8 | -18.0%
CC(C)CCNC(=O)C(=O)Nc1c2c(nn1-c1ccc(Cl)cc1)CSC2 | · | 10.4% | 11.6µM* | · | · | 25.9µM*
O=C(Nc1cccc(Cl)c1N1CCOCC1)c1ccco1 | 0.4 | -9.9% | ? | ? | 7.6 | ?
CC(N)c1csc(NC(=O)Nc2cccc(C(F)(F)F)c2)n1 (stereo not drawn) | -21.3 | · | ? | -102.2* | -26.5 | ?
Cc1oc(-c2ccccc2F)nc1CN1CCC(C(=O)NCCC2=CCCCC2)CC1 | -2.3 | 5.1% | 23.1µM* | -13.5 | 0.1 | ?
O=C(CCS(=O)(=O)c1ccc(Br)cc1)N1CCN(c2ccc(F)cc2)CC1 | -10.5 | 0.2% | 16.4µM* | -8.9 | · | ?
O=C(Cc1cccc(NC(=O)C2CCCN(C(=O)C3CCC3)C2)c1)Nc1cccc(C(=O)N2CCCCC2)c1 (stereo not drawn) | -0.7 | · | ? | 6.0 | 3.7 | ?
COc1ccc(Nc2nc(-c3ccccc3)nc3ccccc23)cc1S(=O)(=O)N1CCOCC1 | -23.8 | 1.9% | 8.2µM* | -73.8* | -4.4 | 14.6µM*
SMILES | Six1-Eya2 blk | TDP1 block | DT40 TDP1 no CPT | IL-1B inflam inh | CtBP-E1A blk | DT40 TDP1 CPT
COc1cccc2cc(-c3nc4ccc(C)cc4[nH]3)c(=O)oc12 | · | 0.5% | ? | · | · | -10.0%
COC(=O)c1nnn(-c2ccc(F)c(Cl)c2)c1C(=O)OC | 0.5 | 0.0% | -0.6% | -14.9 | 12.2 | -4.6%
COc1ccccc1OCCn1ccnc1 | -0.9 | · | ? | -4.8 | 0.9 | 4.4%
COCCn1c(=O)[nH]c2cc(C(=O)N3CCN(c4ccc(F)cc4)CC3)ccc2c1=O | · | 0.0% | ? | · | · | ?
COc1ccc(NC(=O)C2CCN(c3nc(C)cc(C)n3)CC2)cc1 | ? | -4.4% | -28.9% | 10.7 | 4.8 | -8.8%
Cc1ccc(Cn2cc(CN3CC(N4CCCCC4)CS3(=O)=O)nn2)cc1 (stereo not drawn) | 3.8 | · | -20.8% | 19.2 | 6.3 | -12.8%
CCC(=O)N1c2ccccc2CC1C(=O)NCCN1CCN(c2cccc(Cl)c2)CC1 (stereo not drawn) | · | 6.2% | ? | · | · | 23.1µM*
NS(=O)(=O)c1ccc(CCNC(=O)CSc2nc3ccsc3c(=O)n2Cc2ccccn2)cc1 | -3.7 | · | -27.2% | -5.3 | -1.8 | -4.4%
COc1cccc(Oc2nc(N)ncc2[N+](=O)[O-])c1 | 4.2 | -1.3% | -17.7% | -73.1* | -1.3 | -18.9%
Cc1ccc(C(=O)CC(c2cccs2)S(=O)(=O)c2ccc(C)cc2)cc1 (stereo not drawn) | 7.3 | 5.7% | 14.6µM* | -7.7 | 5.1 | ?
O=S(=O)(NCCc1ccccn1)c1ccc(OC(F)(F)F)cc1 | -7.1 | 2.0% | -2.7% | 5.5 | 1.4 | -7.5%
O=C(Cc1cccs1)NNC(=S)NCc1ccco1 | 0.8 | -2.4% | -13.3% | 32.7 | 6.9 | -5.5%
O=C(CSc1c2c(nc3cc(Cl)ccc13)CCCC2)NCCN1CCOCC1 | -0.2 | 1.2% | ? | -91.5* | -1.0 | ?
CCn1nc(C)c(Br)c1C(=O)Sc1ccccc1Cl | 6.8 | 3.9% | 4.61µM* | -27.6 | 2.8 | 3.66µM*
CCOc1ccc(N(C(C)C(=O)N/N=C(\C)C(C)(C)C)S(C)(=O)=O)cc1 (stereo not drawn) | 2.1 | 5.1% | 0.3% | 14.3 | -0.1 | -9.2%
COc1cc(/C=N/NC(=O)Nc2ccccc2)ccc1OC(C)=O | -6.5 | -2.6% | -23.2% | 10.0 | -3.3 | -8.1%
Cc1ccc(NC(=O)CSc2nc(=O)n(CCCN3CCOCC3)c3c2CCCC3)cc1F | 5.6 | -5.8% | -17.6% | -85.2* | -25.0 | 1.3%
CC1(N=Cc2cc(Cl)ccc2O)COP(=O)(NC2CCCC2)OC1 (stereo not drawn) | 2.0 | · | -20.7% | 22.1 | 4.1 | -18.5%
